Measured values: PubChem BioAssay (NCATS)
Results filed as inconclusive are left out. Active and inactive are the calls of the source. Calls come from the whole dose curve; as a rule, active = well fitted cell-killing curve with a large enough effect; inconclusive = small, poorly fitted or top-dose-only effect; inactive = flat fitted curve, though single readings scatter.

Assay: Quantitative highthroughput screen to assess conditional lethalithy of P12 Ichikawa cells grown in RPMI1640 with untreated serum (RPMI+s) (AID 1963881); note: nearly all actives have a fitted effect of over 35% in size;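 for viability: 100% = DMSO wells and 0% = empty wells without cells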
Details: ATP luminescence, 48 h; Potency: viability; series mostly up to 45.8 µM; viability: at the top concentration
How it was run: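 Each medium arm—HPLM with 10% dialyzed FBS, or RPMI1640 with 5 mM glucose and 10% untreated or dialyzed FBS—was screened against an 11-point, 3-fold compound titration for 48 h at 37 °C, with CellTiter-Glo luminescence as endpoint.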
Potency is the fitted concentration of half-maximal effect.

Compound	viability	Potency
C[C@]12CC[C@H](O)CC1=CC[C@H]1[C@H]3CCC(=O)[C@@]3(C)CC[C@@H]12	92.5% (inactive)	–
C[C@H]([C@H](O)CCC(C)(C)O)[C@H]1CC[C@@]2(O)C3=CC(=O)[C@@H]4C[C@@H](O)[C@@H](O)C[C@]4(C)[C@@H]3CC[C@]12C	104% (inactive)	–
CC[C@H]1C=CC=CC[C@@H](C)[C@H](O)[C@@](C)(O)C(=O)[C@@H](C)[C@H](O)[C@@H](C)C(=O)[C@@H](C)[C@H](O)[C@@H](C)C=CC(=O)O[C@@H]2[C@@H](C)[C@H](CC1)O[C@]1(CC[C@H](C)[C@H](C[C@@H](C)O)O1)[C@H]2C	–	16.6 µM (active)
CC(=CCCC1=CCC(C2=CC(=O)OC2O)OC1O)CCC1=C(C)CCCC1(C)C (stereo not given)	94.4% (inactive)	–
CCOC(=O)c1c(C(C#N)=CN)c2ccc(Cl)c(Cl)c2n1C	99% (inactive)	–
